# Data: PubChem BioAssay (NCATS)
# Results filed as inconclusive are left out. A number with no mark means an inactive call. Active and inactive are the calls of the source. Calls follow the shape of the dose curve; as a rule, active = well fitted cell-killing curve with a large enough effect; inconclusive = small, poorly fitted or top-dose-only effect, or effect the other way; inactive = no such curve, though single readings can be large or run the other way.
# What was measured:
# [1] = Quantitative High-Throughput drug screen in 47 multiple myeloma cell lines against the NCATS MIPE library collection: LP1_DSMZ cell viability assay (AID 1918982); also: nearly all actives have a fitted effect of over 35% in size; also: potency is read from the fitted curve at half-maximal effect
# Procedure, shortened: (§1)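 500 cells/well; MIPE 4.0 drugs pin-transferred; 48 h, 37C, 5% CO2. CellTiter-Glo, 5 min RT, luminescence. Controls: DMSO 100%, media 0%.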
# [2] = Quantitative High-Throughput drug screen in 47 multiple myeloma cell lines against the NCATS MIPE library collection: KMS28PE_JCRB cell viability assay (AID 1918983); also: nearly all actives have a fitted effect of over 35% in size; also: potency is read from the fitted curve at half-maximal effect
# Procedure, shortened: as §1
# [3] = Quantitative High-Throughput drug screen in 47 multiple myeloma cell lines against the NCATS MIPE library collection: L363_DSMZ cell viability assay (AID 1918984); settings: L363 myeloma viability, CellTiter-Glo ATP luminescence, 48 h; viability (% of control): at 45.8 µM (top of the series); also: nearly all actives have a fitted effect of over 40% in size; also: potency is read from the fitted curve at half-maximal effect
# Procedure, shortened: as §1
# [4] = Quantitative High-Throughput drug screen in 47 multiple myeloma cell lines against the NCATS MIPE library collection: KMS34_JCRB cell viability assay (AID 1918985); also: nearly all actives have a fitted effect of over 40% in size; also: potency is read from the fitted curve at half-maximal effect
# Procedure, shortened: as §1
# [5] = Quantitative High-Throughput drug screen in 47 multiple myeloma cell lines against the NCATS MIPE library collection: OCIMY7_PLB cell viability assay (AID 1918987); settings: OCI-MY7 myeloma viability, CellTiter-Glo ATP, 48 h; viability (% of DMSO): at 45.8 µM (top of the series); also: nearly all actives have a fitted effect of over 65% in size; also: potency is read from the fitted curve at half-maximal effect
# Procedure, shortened: as §1
# [6] = Quantitative High-Throughput drug screen in 47 multiple myeloma cell lines against the NCATS MIPE library collection: OCIMY5_PLB cell viability assay (AID 1918988); also: nearly all actives have a fitted effect of over 65% in size; also: potency is read from the fitted curve at half-maximal effect
# Procedure, shortened: as §1
# [7] = Quantitative High-Throughput drug screen in 47 multiple myeloma cell lines against the NCATS MIPE library collection: OPM1_PLB cell viability assay (AID 1918989); also: nearly all actives have a fitted effect of over 40% in size; also: potency is read from the fitted curve at half-maximal effect
# Procedure, shortened: as §1
# [8] = Quantitative High-Throughput drug screen in 47 multiple myeloma cell lines against the NCATS MIPE library collection: SKMM1_PLB cell viability assay (AID 1919863); settings: SKMM1 myeloma viability, CellTiter-Glo ATP, 48 h; viability: stronger effect = lower value; also: nearly all actives have a fitted effect of over 35% in size; also: potency is read from the fitted curve at half-maximal effect
# Procedure, shortened: as §1
# [9] = Quantitative High-Throughput drug screen in 47 multiple myeloma cell lines against the NCATS MIPE library collection: U266_ATCC cell viability assay (AID 1919864); also: nearly all actives have a fitted effect of over 35% in size; also: potency is read from the fitted curve at half-maximal effect
# Procedure, shortened: as §1
# [10] = Quantitative High-Throughput drug screen in 47 multiple myeloma cell lines against the NCATS MIPE library collection: XG6_PLB cell viability assay (AID 1919865); also: nearly all actives have a fitted effect of over 40% in size; also: potency is read from the fitted curve at half-maximal effect
# Procedure, shortened: as §1
# [11] = Quantitative High-Throughput drug screen in 47 multiple myeloma cell lines against the NCATS MIPE library collection: XG1_PLB cell viability assay (AID 1919866); also: nearly all actives have a fitted effect of over 35% in size; also: potency is read from the fitted curve at half-maximal effect
# Procedure, shortened: as §1
# [12] = Quantitative High-Throughput drug screen in 47 multiple myeloma cell lines against the NCATS MIPE library collection: VP6_DJ cell viability assay (AID 1919867); also: nearly all actives have a fitted effect of over 40% in size; also: potency is read from the fitted curve at half-maximal effect
# Procedure, shortened: as §1
# [13] = Quantitative High-Throughput drug screen in 47 multiple myeloma cell lines against the NCATS MIPE library collection: UTMC2_PLB cell viability assay (AID 1919868); settings: CellTiter-Glo ATP luminescence, 48 h; viability (% of DMSO control): at 45.8 µM (top of the series); also: nearly all actives have a fitted effect of over 55% in size; also: potency is read from the fitted curve at half-maximal effect
# Procedure, shortened: as §1
# [14] = Quantitative High-Throughput drug screen in 47 multiple myeloma cell lines against the NCATS MIPE library collection: PE2_PLB cell viability assay (AID 1919869); also: nearly all actives have a fitted effect of over 35% in size; also: potency is read from the fitted curve at half-maximal effect
# Procedure, shortened: as §1
# [15] = Quantitative High-Throughput drug screen in 47 multiple myeloma cell lines against the NCATS MIPE library collection: RPMI8226_ATCC cell viability assay (AID 1919871); also: nearly all actives have a fitted effect of over 30% in size; also: potency is read from the fitted curve at half-maximal effect
# Procedure, shortened: as §1
# [16] = Quantitative High-Throughput drug screen in 47 multiple myeloma cell lines against the NCATS MIPE library collection: MM1R_ATCC cell viability assay (AID 1918981)
# Procedure, shortened: as §1
# [17] = Quantitative High-Throughput drug screen in 47 multiple myeloma cell lines against the NCATS MIPE library collection: KMS11_JCRBsus cell viability assay (AID 1919873); also: nearly all actives have a fitted effect of over 50% in size; also: potency is read from the fitted curve at half-maximal effect
# Procedure, shortened: as §1
# [18] = Quantitative High-Throughput drug screen in 47 multiple myeloma cell lines against the NCATS MIPE library collection: PCM6_Riken cell viability assay (AID 1919870); also: nearly all actives have a fitted effect of over 30% in size; also: potency is read from the fitted curve at half-maximal effect
# Procedure, shortened: as §1
# [19] = Quantitative High-Throughput drug screen in 47 multiple myeloma cell lines against the NCATS MIPE library collection: KMS28BM_JCRB cell viability assay (AID 1919874); also: nearly all actives have a fitted effect of over 35% in size; also: potency is read from the fitted curve at half-maximal effect
# Procedure, shortened: as §1
# [20] = Quantitative High-Throughput drug screen in 47 multiple myeloma cell lines against the NCATS MIPE library collection: OPM2_DSMZ cell viability assay (AID 1919872); also: nearly all actives have a fitted effect of over 30% in size
# Procedure, shortened: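 We plated 500 myeloma cells per well, pinned in MIPE 4.0 compounds, and incubated for 48 hours at 37C. ATP was then quantified with CellTiter-Glo, with DMSO and media-only wells defining 100% and 0%.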
smiles,measurement,setting,value
Fc1ccc(C(c2ccc(F)cc2)N2CCN(CC=Cc3ccccc3)CC2)cc1,Potency,[1],16.6 µM (active)
same,Potency,[2],inactive
same,Potency,[3],inactive
same,Potency,[4],inactive
same,Potency,[5],13.2 µM (active)
same,Potency,[6],14.8 µM (active)
same,Potency,[7],inactive
same,viability,[8],107%
same,Potency,[9],inactive
same,Potency,[10],7.43 µM (active)
same,Potency,[11],9.35 µM (active)
same,Potency,[12],8.33 µM (active)
same,Potency,[13],inactive
same,Potency,[14],5.26 µM (active)
same,Potency,[15],16.6 µM (active)
CCNC(=O)[C@H]1O[C@@H](n2cnc3c(N)nc(NCCc4ccc(CCC(=O)O)cc4)nc32)[C@H](O)[C@H]1O,Potency,[16],0.0526 µM (active)
same,Potency,[6],0.0662 µM (active)
same,Potency,[7],inactive
same,Potency,[9],0.118 µM (active)
same,Potency,[11],inactive
same,Potency,[14],0.0469 µM (active)
same,Potency,[15],inactive
same,Potency,[17],inactive
O=C(Nc1ncc(SCCN2CCCC2)s1)[C@]1(c2ccc(S(=O)(=O)C3CC3)cc2)C[C@@H]1C1CCCCC1,Potency,[1],20.9 µM (active)
same,Potency,[2],23.5 µM (active)
same,Potency,[3],7.43 µM (active)
same,Potency,[4],18.7 µM (active)
same,Potency,[5],18.7 µM (active)
same,Potency,[6],14.8 µM (active)
same,Potency,[7],16.6 µM (active)
same,Potency,[8],23.5 µM (active)
same,Potency,[9],8.33 µM (active)
same,Potency,[10],10.5 µM (active)
same,Potency,[11],8.33 µM (active)
same,Potency,[12],9.35 µM (active)
same,Potency,[18],8.33 µM (active)
same,Potency,[15],23.5 µM (active)
same,Potency,[17],7.43 µM (active)
same,Potency,[19],8.33 µM (active)
CNC(=O)c1ccc2c(C(=Nc3cccc(CN(C)C)c3)c3ccccc3)c(O)[nH]c2c1,Potency,[1],inactive
same,Potency,[2],4.18 µM (active)
same,Potency,[3],4.18 µM (active)
same,Potency,[5],5.9 µM (active)
same,Potency,[10],16.6 µM (active)
same,Potency,[11],14.8 µM (active)
same,Potency,[12],16.6 µM (active)
same,Potency,[13],16.6 µM (active)
same,Potency,[14],18.7 µM (active)
same,Potency,[18],16.6 µM (active)
same,Potency,[15],13.2 µM (active)
same,Potency,[20],inactive
same,Potency,[19],8.33 µM (active)
O=C(Nc1cccc2c(=O)cc(-c3nn[nH]n3)oc12)c1ccc(OCCCCc2ccccc2)cc1,Potency,[16],26.4 µM (active)
same,Potency,[7],18.7 µM (active)
same,Potency,[10],26.4 µM (active)
same,Potency,[11],26.4 µM (active)
same,Potency,[13],14.8 µM (active)
same,Potency,[14],26.4 µM (active)
same,Potency,[20],inactive
same,Potency,[17],23.5 µM (active)
COc1cc2nccc(Oc3ccc(NC(=O)Nc4ccc(F)cc4F)c(F)c3)c2cc1OC,Potency,[1],9.35 µM (active)
same,Potency,[2],6.62 µM (active)
same,Potency,[3],inactive
same,Potency,[6],1.87 µM (active)
same,Potency,[9],11.8 µM (active)
same,Potency,[10],inactive
same,Potency,[11],inactive
same,Potency,[13],inactive
same,Potency,[18],inactive
same,Potency,[17],2.09 µM (active)
same,Potency,[19],1.05 µM (active)
CCCC1OC2C[C@@H]3[C@H]4CCC5=CC(=O)C=C[C@]5(C)[C@H]4C(O)C[C@]3(C)[C@]2(C(=O)CO)O1 (some centres undefined),Potency,[1],0.0066 µM (active)
same,Potency,[2],20.9 µM (active)
same,Potency,[3],0.0662 µM (active)
same,Potency,[6],0.0372 µM (active)
same,Potency,[9],16.6 µM (active)
same,Potency,[10],inactive
same,Potency,[11],inactive
same,Potency,[12],inactive
same,Potency,[14],inactive
same,Potency,[17],0.0015 µM (active)
O=C(O)C1=CO[C@@H](O[C@@H]2O[C@H](CO)[C@H](O)[C@H](O)[C@H]2O)[C@@H]2C(CO)=CC[C@H]12,Potency,[1],inactive
same,Potency,[2],inactive
same,Potency,[3],inactive
same,Potency,[5],inactive
same,Potency,[7],inactive
same,viability,[8],118%
same,Potency,[10],inactive
same,Potency,[12],inactive
same,Potency,[14],inactive
same,Potency,[15],4.18 µM (active)
same,Potency,[20],inactive
same,Potency,[17],inactive
same,Potency,[19],inactive
CC(=O)Nc1cccc(-n2c(=O)n(C3CC3)c(=O)c3c(Nc4ccc(I)cc4F)n(C)c(=O)c(C)c32)c1,Potency,[1],inactive
same,Potency,[3],5.9 µM (active)
same,Potency,[4],inactive
same,Potency,[5],0.0132 µM (active)
same,Potency,[6],inactive
same,Potency,[8],3.72 µM (active)
same,Potency,[9],1.48 µM (active)
same,Potency,[10],0.332 µM (active)
same,Potency,[11],0.0418 µM (active)
same,Potency,[12],inactive
same,Potency,[14],0.296 µM (active)
same,Potency,[15],1.66 µM (active)
same,Potency,[19],inactive
CNC(=O)[C@H](CC1=CN=C2C=CCC=C12)NC(=O)[C@@H](CC(=O)NO)CC(C)C,Potency,[1],inactive
same,Potency,[3],0.059 µM (active)
same,Potency,[7],inactive
same,viability,[8],109%
same,Potency,[15],inactive
same,Potency,[20],inactive
same,Potency,[19],5.9 µM (active)
Cc1ccc(S(=O)(=O)OCC(=O)Nc2ccc(C(=O)O)c(O)c2)cc1,Potency,[1],inactive
same,Potency,[6],18.7 µM (active)
same,viability,[8],102%
same,Potency,[10],3.72 µM (active)
same,Potency,[11],7.43 µM (active)
same,Potency,[12],16.6 µM (active)
same,Potency,[13],9.35 µM (active)
same,Potency,[14],20.9 µM (active)
same,Potency,[18],20.9 µM (active)
same,Potency,[15],inactive
same,Potency,[20],inactive
same,Potency,[19],inactive
COc1ccc2nc3cc(Cl)ccc3c(Nc3cc(CN4CCCC4)c(O)c(CN4CCCC4)c3)c2n1,Potency,[1],20.9 µM (active)
same,Potency,[3],16.6 µM (active)
same,Potency,[6],18.7 µM (active)
same,Potency,[7],23.5 µM (active)
same,Potency,[8],14.8 µM (active)
same,Potency,[9],23.5 µM (active)
same,Potency,[10],14.8 µM (active)
same,Potency,[11],18.7 µM (active)
same,Potency,[12],9.35 µM (active)
same,Potency,[14],18.7 µM (active)
same,Potency,[18],16.6 µM (active)
same,Potency,[15],18.7 µM (active)
same,Potency,[17],16.6 µM (active)
